The list is not random: actives were taken first. Their share in the collection is about 10%.
JMJD2A Tudor: blocks the human JMJD2A Tudor domain. O75164. AlphaScreen JMJD2A-Tudor / H3K4me3 peptide binding. Potency, µM (series often up to 114 µM), inactives show at the top dose activity change, negative = inhibition, hits mostly inhibitors. 390,000 tested, 4.4% active. AID 504339; also: potency is read from the fitted curve at half-maximal effect; % is scaled to controls: 0 for no effect and ±100 for the full control effect; nearly all actives have a fitted effect of over 50% in size
Target sequence (O75164 whole entry, looked up, the tested form may be a part): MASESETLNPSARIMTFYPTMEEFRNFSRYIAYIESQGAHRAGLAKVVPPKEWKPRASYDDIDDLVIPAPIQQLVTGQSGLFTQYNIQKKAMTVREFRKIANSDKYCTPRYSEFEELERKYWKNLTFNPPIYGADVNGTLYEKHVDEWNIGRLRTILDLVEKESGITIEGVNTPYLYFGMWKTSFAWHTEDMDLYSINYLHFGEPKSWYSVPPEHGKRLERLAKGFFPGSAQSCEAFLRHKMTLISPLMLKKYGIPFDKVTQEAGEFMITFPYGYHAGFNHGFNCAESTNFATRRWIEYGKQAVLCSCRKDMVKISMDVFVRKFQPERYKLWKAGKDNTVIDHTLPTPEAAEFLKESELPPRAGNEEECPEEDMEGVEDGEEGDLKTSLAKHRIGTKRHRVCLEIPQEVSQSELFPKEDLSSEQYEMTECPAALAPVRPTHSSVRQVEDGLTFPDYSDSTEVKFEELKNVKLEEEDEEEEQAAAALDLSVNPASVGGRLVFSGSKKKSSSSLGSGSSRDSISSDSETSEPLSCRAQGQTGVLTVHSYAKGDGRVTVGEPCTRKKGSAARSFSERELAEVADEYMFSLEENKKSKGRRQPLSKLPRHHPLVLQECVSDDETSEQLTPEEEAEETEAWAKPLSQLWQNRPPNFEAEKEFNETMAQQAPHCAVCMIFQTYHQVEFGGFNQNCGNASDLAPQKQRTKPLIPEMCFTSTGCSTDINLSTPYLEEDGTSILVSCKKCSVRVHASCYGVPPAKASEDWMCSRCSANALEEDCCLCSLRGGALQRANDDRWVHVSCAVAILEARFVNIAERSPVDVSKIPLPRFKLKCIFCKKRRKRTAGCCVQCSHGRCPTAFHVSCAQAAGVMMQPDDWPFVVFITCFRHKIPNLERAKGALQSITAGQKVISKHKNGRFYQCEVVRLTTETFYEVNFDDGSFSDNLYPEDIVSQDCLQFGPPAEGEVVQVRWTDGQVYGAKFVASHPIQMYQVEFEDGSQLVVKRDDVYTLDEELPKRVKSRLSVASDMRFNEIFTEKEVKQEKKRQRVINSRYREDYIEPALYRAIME
CtBP-E1A blk: CtBP/E1A binding inhibition | 340,000 tested, 0.49% active | activity change, % (test concentration not listed) | AlphaScreen GST-E1A/His-CtBP binding, 1536-well; hits give low values; in the data active = activity change below about -65%; inconclusive = mostly about -30% to -63%; also: % is scaled to controls: 0 for no effect and ±100 for the full control effect
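In 5 uL wells, 23 nL compound meets equimolar GST-E1A and His-CtBP (5X stock 125 nM each) for 2 h, 37 °C. Beads (5X, 50 ug/mL) then 1 h, 37 °C, dark.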
BAZ2B block: blocks human BAZ2B. Q9UIF8. AlphaScreen BAZ2B-H3K14Ac peptide displacement. Potency, µM (series often up to 114 µM), without a hit: top-dose activity change, negative = inhibition, usual class: inhibitors. 360,000 tested, 4.4% active; also: potency is read from the fitted curve at half-maximal effect; % is scaled to controls: 0 for no effect and ±100 for the full control effect; nearly all actives have a fitted effect of over 60% in size
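AlphaScreen displacement: compounds (up to 110uM) incubated 30 min at room temperature with a preformed 50 nM BAZ2B/50 nM biotinylated H3K14Ac peptide complex in PBS pH 7.4 with Tween-20. Donor and acceptor beads at 10 ug/mL final added, 20 min light-protected before reading.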
Six1-Eya2 inh: inhibitors of human Six1/Eya2 interaction; Q15475+O00167; AlphaScreen GST-Six1/His-Eya2 binding, biochemical; hits give low values; activity change, % (no concentration beside the values); 360,000 tested, 0.56% active; AID 651725; in the data active = activity change below about -65%; inconclusive = mostly about -30% to -63%; also: % is scaled to controls: 0 for no effect and ±100 for the full control effect
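AlphaScreen with GST-Six1 and His-Eya2 (5X mix: 250 nM and 500 nM), glutathione donor and nickel acceptor beads; buffer 50 mM Tris pH 8.0, 300 mM NaCl, 1 mM TCEP; 1 h at 37 C in the dark.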
G9a block: inhibitors of human histone lysine methyltransferase G9a | Q96KQ7 | G9a H3K9 monomethylation, AlphaScreen, 2 h | Potency, µM (highest dose often 102 µM), without a hit: at the top dose activity, negative = inhibition, hits mostly inhibitors | 350,000 tested, 8.8% active; also: potency is read from the fitted curve at half-maximal effect; % is scaled to controls: 0 for no effect and ±100 for the full control effect; nearly all actives have a fitted effect of over 75% in size
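Enzyme 20 nM + cpd, 15 min RT; add b-H3K9 pep 500 nM / SAM 20 uM; 2 h RT; anti-H3K9me1 Ab 0.5 ug/mL + SA donor / anti-rabbit acceptor beads 20 ug/mL each, 10 min; AlphaScreen read.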
HP1b chromo inh: inhibitors of HP1-beta chromodomain binding to methylated histone tails | P83916 | AlphaScreen HP1-beta / biotin-H3K9me3 peptide binding | Potency, µM (titrated, usually from 114 µM), inactives show at the top dose activity change, negative = inhibition, most hits filed as inhibitors | 390,000 tested, 0.56% active | AID 540317; also: potency is read from the fitted curve at half-maximal effect; nearly all actives have a fitted effect of over 70% in size
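HP1-beta protein (50 nM final) preincubated 30 min at room temperature with biotinylated H3(1-18)K9me3 peptide (50 nM) in PBS pH 7.4, 0.01% Tween-20, then compound added for 30 min. AlphaScreen streptavidin donor/nickel chelate acceptor beads (10 ug/mL final), 30 min dark, luminescence read.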
Starred values were filed as active, the others as inactive; ? = inconclusive; . = no result shown; [ ] = remark or other dose. Unless noted, calls follow the shape of the dose curve; as a rule, active = well fitted inhibition curve with a large enough effect; inconclusive = small, poorly fitted or top-dose-only effect; inactive = no such curve, though single readings can be large or run the other way.

SMILES	JMJD2A Tudor	CtBP-E1A blk	BAZ2B block	Six1-Eya2 inh	G9a block	HP1b chromo inh
COc1cc([N+](=O)[O-])cc(/C=N/NC(=O)Cn2nc(C)cc2C)c1O	79µM*	?	71µM*	-91*	-14%	23%
Clc1cccc(CN2CCCCCC2)c1Cl	0.71µM*	6	?	-14	20µM*	?
C=CCn1c(COc2ccc(Cl)cc2)nnc1SCC(=O)NCC(=O)OCC	-19%	-2	-26%	0	28µM*	24%
Cc1cc(/C=C2\SC(=S)NC2=O)cc(C)c1O	-31%	.	?	-8	40µM*	-6%
Cc1ccc(Cn2c(=O)n(Cc3ccco3)c(=O)c3sc4ccccc4c32)cc1	-8%	.	-8%	.	-30%[59 µM]	24%
Cc1ccc(C(=O)OC2=C(C(=O)c3ccccc3)N(C)S(=O)(=O)c3ccccc32)cc1	?	.	-20%	.	?	-5%
CC(C)CNc1nc(NC(C)(C)C)nc(Oc2ccc(=O)n(-c3ccccc3)n2)n1	-5%	.	-10%	.	-8%[59 µM]	27%
COc1ccc(Cl)cc1NC(=O)N1CCC(CN2CCCCCC2)CC1	-9%	.	-16%	.	?	16%
Cc1cccc(C(=O)Nc2ccc(C(=O)N/N=C/c3ccco3)cc2)c1	45µM*	-3	.	-11	.	?
Cc1ccccc1NC(=O)Cn1cc(S(=O)(=O)c2ccccc2)c(=O)c2ccccc21	-10%	.	?	.	?	34%
CN(C)c1ccc(Nc2nc3ccccc3n3nnnc23)cc1	7.9µM*	.	3.5µM*	.	3.2µM*	?
CCCN(C(=O)Cn1nc(C)c([N+](=O)[O-])c1C)c1c(N)n(Cc2ccccc2)c(=O)[nH]c1=O	-3%	8	9%	7	45µM*	21%
CSc1ccc(CN2CCN(C(=O)c3ccncc3)CC2)cc1	-6%	-7	-13%	-3	-3%	-1%
CC(C)c1ccc(NC(=O)CSC2=Nc3ccccc3C3=NC(CCC(=O)NCc4ccco4)C(=O)N23)cc1 (stereo not drawn)	-5%	.	1%	.	8%[59 µM]	34%
Cc1ccc(CNS(=O)(=O)c2ccc(F)c(F)c2)n1C	-26%	-1	-24%	9	45µM*	-20%
Cc1cc(O)c(C(=O)/C=C/c2cccc([N+](=O)[O-])c2)c(=O)o1	?	-6	?	-22	13µM*	-1%
COC(=O)C1=C(C(=O)OC)C(c2ccccc2O)c2sc(=O)[nH]c2S1 (stereo not drawn)	-15%	-4	?	8	10µM*	10%
Cc1ccc2cc3cc(C(=O)NCCCN4CCc5ccccc5C4)oc3nc2c1	-2%[11.4 µM]	-16	-9%	-27	?	5%
COc1ccc(-c2cc3ccc(O)c(CN4CCCCC4C)c3oc2=O)cc1OC (stereo not drawn)	5%	.	16%	.	1%[59 µM]	33%[57 µM]
CS(=O)(=O)NN1C(=O)c2ccccc2NC1c1ccccc1 (stereo not drawn)	-17%[11.4 µM]	.	11%	-5	-28%	0%
COc1ccc(-c2ccc(SCC(=O)Nc3nnc(C)s3)nn2)cc1	1%	.	-16%	0	9%	39%
Cc1ccc(-c2c[n+](CC(=O)c3ccc(Br)cc3)c3n2CCCCC3)cc1	-30%	0	?	-2	45µM*	22%
CCOC(=O)C(=O)Cc1cccnn1	3.5µM*	-2	.	?	.	?
Cc1ccc2nc(SCC(=O)c3c(N)n(C4CC4)c(=O)[nH]c3=O)[nH]c2c1	-8%	7	-5%	1	18µM*	?
CC(Nc1nc(-c2ccc(F)cc2)cs1)c1nc2cc(Cl)c(Cl)cc2n1CCCO (stereo not drawn)	-26%	0	.	12	.	21%
SMILES	JMJD2A Tudor	CtBP-E1A blk	BAZ2B block	Six1-Eya2 inh	G9a block	HP1b chromo inh
S=C(Nc1ccc(Oc2ccccc2)cc1)NC1CCCCCC1	-12%	-17	-1%	-15	45µM*	-10%
N#C/C(=C\c1cccc(Cl)c1)C(=O)c1ccccc1	-19%	.	-6%	1	40µM*	12%
Cc1ccc(NC(=O)c2cc(-c3cccs3)nc3ccccc23)nc1	11%	22	-18%	1	40µM*	63%
CC(=O)N1CCN(Cc2nc3cc(NC(=O)c4cccs4)ccc3n2C)CC1	4%	-15	8%	-2	59%	24%
Cc1ccc(N2CCN(/N=C/c3cccnc3)CC2)cc1	?	-29	?	2	?	-12%
Cc1ccc(C(C)(c2ccc(N)cc2)c2ccc(N)cc2)cc1	50µM*	-19	.	8	.	?
CCN(CC)C(=O)c1ccc2c(c1)N(Cc1c(F)cccc1Cl)C(=O)c1ccccc1S2	-22%	.	.	.	-18%[59 µM]	23%
COc1cc(N2CCCC2)c(OC)cc1/C=C(/C#N)c1cccc(F)c1	20µM*	?	22µM*	-72*	?	?
COc1ccc(C[C@@H](NS(=O)(=O)c2ccc(C(=O)O)cc2)C(=O)O)cc1	-8%	.	-4%	.	-15%[12.7 µM]	.
Cc1nn(C)c(C)c1S(=O)(=O)N(CC(=O)Nc1ccc(F)cc1F)c1ccc(C(C)C)cc1	-8%	.	-6%	.	-22%[59 µM]	28%
CCN(Cc1ccccc1)C(=O)CN1C(=O)CSc2ccc(S(=O)(=O)N(CC)CC)cc21	-7%	.	-2%	.	3%[59 µM]	46%
COc1ccc(C2CC(=O)N(CC(=O)Nc3ccc(C(C)=O)cc3)c3ccccc3S2)cc1OC (stereo not drawn)	-21%	.	-19%	.	-23%[59 µM]	25%
COc1cccc(CNCCOCCO)c1OC	-17%	6	.	?	3%[59 µM]	18%
Cc1cc(NC(c2ccc(Cl)cc2)c2ccc3cccnc3c2O)no1 (stereo not drawn)	?	?	45µM*	-66*	23%[59 µM]	23%
COC(=O)CCc1nc2ccccc2[nH]c1=O	-1%	3	9%	-1	7%[12.7 µM]	32%
Cc1ccc(OCCCCNC(C)c2ccccc2)c(C)c1 (stereo not drawn)	20µM*	-6	?	-3	11µM*	2%
CC(=O)c1ccc(NC(=O)C2CCN(c3nnc(C)c4c(C)n(-c5ccccc5)nc34)CC2)cc1	?	.	?	.	-48%[59 µM]	24%
CNC(=O)c1[nH]cnc1C(=O)N[C@@H](C)C(=O)OC(C)(C)C	-34%	0	-24%	1	14%[12.7 µM]	13%
S=c1[nH]cc(-c2ccccc2)n1-c1ccccc1Cl	50µM*	-13	-38%	-11	?	-1%
O=C(CSc1nnc(NC(=O)c2c(F)cccc2F)s1)NCC1CCCO1 (stereo not drawn)	-1%	11	11%	3	20µM*	42%
CCOC(=O)c1c(NC(=O)CSC(=S)N(C)C)sc(C)c1C	10%	1	-7%	0	?	68%
Cc1ccc(CNC(=O)CCCCCn2c(=O)c3sccc3n(CC(=O)N(C)c3ccccc3)c2=O)cc1	-21%	.	-1%	.	3%[59 µM]	6%
N#CCC(=O)N/N=C\c1ccccc1OC/C=C/c1ccccc1	?	?	50µM*	?	30%	29%
COCCCNC(=O)Cn1c(=O)n(-c2cccc(C)c2)c(=O)c2c3c(sc21)CN(C(C)=O)CC3	-7%	.	-1%	.	-5%[59 µM]	15%
CCCCC(=O)Nc1ccc2c(c1)nc1n2CCN(CCOC)C1	-27%	.	-11%	7	32µM*	50%
COc1ccc(CCNC(=O)CCCn2c(=O)c3ccccc3n(CC(=O)Nc3ccc(C)cc3Cl)c2=O)cc1OC	-17%	.	?	.	20%[59 µM]	47%
